Compound activity deposited in PubChem BioAssay by several laboratories.
In the library only some 32% were active in any assay of this set; here they are far more common.
CYP2C19 inhib: blocks human cytochrome P450 2C19; hit rate 21% among 96,000; AID 778; inhibition, % at 5 µM; CYP2C19 Supersomes, luciferin-H EGE luminescence, 30 min;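 active = CYP2C19 inhibition above a set limit at 5 µM in the primary screen, cut at about 50% in these data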;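 also: plate controls were negative control wells for no effect and 2.5 mM tranylcypromine positive control for full effect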
Target sequence (P33261 whole entry, looked up): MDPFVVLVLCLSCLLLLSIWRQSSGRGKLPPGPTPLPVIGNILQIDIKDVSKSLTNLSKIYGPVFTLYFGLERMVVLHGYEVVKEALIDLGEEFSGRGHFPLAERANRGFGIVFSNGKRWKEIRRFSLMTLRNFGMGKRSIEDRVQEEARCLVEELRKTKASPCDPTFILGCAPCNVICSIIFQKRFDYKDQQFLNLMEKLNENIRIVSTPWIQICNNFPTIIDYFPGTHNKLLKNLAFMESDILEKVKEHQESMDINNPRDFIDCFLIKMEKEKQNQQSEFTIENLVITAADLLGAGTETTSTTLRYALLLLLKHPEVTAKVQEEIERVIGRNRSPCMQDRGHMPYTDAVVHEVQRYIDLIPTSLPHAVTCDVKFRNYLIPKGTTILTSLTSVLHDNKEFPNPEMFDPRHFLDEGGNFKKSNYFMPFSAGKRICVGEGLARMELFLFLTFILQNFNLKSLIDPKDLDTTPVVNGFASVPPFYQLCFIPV
CYP2C9 inh: human CYP2C9 inhibition; inhibition, % at 5 µM; hit rate 20% among 96,000; CYP2C9 Supersomes, luciferin-H conversion, luminescence; P11712; AID 777;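 active = blocking of liver enzyme CYP2C9 beyond about 50% at 5 µM, limit read from the data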
CYP2C9 act: CYP2C9 (human) activation; activation factor at 5 µM; P11712; recombinant CYP2C9, luciferin-H conversion, luminescence; stronger effect = higher value; factor 1 = untreated enzyme, 0 = blocked; hit rate 1.4% among 96,000;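 active = activation factor of 2 or more for CYP2C9 at a 5 µM dose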;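 also: 0 = sulfaphenazole-blocked wells and 1 = vehicle-only wells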
CYP2C19 activ: increases human CYP2C19 enzyme activity; P33261; recombinant CYP2C19, luciferin-H EGE luminescence; stronger effect = higher value; 0 = fully inhibited enzyme, 1 = untreated enzyme; activation factor at 5 µM; 96,000 tested, under 10 active;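 active = activation factor of at least 2 at 5 µM in the primary screen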;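 also: 0 = wells with 2.5 mM tranylcypromine and 1 = vehicle-only wells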
PostGolgi yeast: growth inhibition of a yeast mutant, post-Golgi transport screen; post-Golgi transport phenotypic cell assay; inhibition, % at 10 µM; hit rate 0.9% among 98,000;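 also: yeast cells grown in 1536-well plates; yeast grown about 18 h at 30C before absorbance read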
PostGolgi ctrl: inhibits growth of the yeast control strain; inhibition, % at 10 µM; efflux-deficient yeast background strain, growth absorbance A615, 16 h; hit rate 5% among 98,000
The depositor's hits bear a star; nt = no result shown. Rule as the data show it, unless noted: active = inhibition above about 30%; inactive = the rest.

SMILES	CYP2C19 inhib	CYP2C9 inh	CYP2C9 act	CYP2C19 activ	PostGolgi yeast	PostGolgi ctrl
COC(=O)c1ccc(N2CCN(S(=O)(=O)c3ccccc3)CC2)c([N+](=O)[O-])c1	13	31	0.7	0.9	-6	6
Cc1ccn2c(/C=N/OCc3cccc(F)c3)c(-c3ccc(Cl)cc3)nc2c1	6	36	0.6	0.9	14	-6
CC1(C)CC(=O)C(=CN2CCN(C(=O)c3ccco3)CC2)C(=O)C1	-5	-3	1	1	3	13
CCOc1ccccc1OCCOc1cccc(C(F)(F)F)c1	20	-35	1.4	0.8	1	-2
COc1cc(C(=O)Nc2ccc(NC(=O)C(C)C)nc2)cc(OC)c1OC	12	16	0.8	0.9	nt	nt
COc1ccc(OC)c(NS(=O)(=O)Cc2ccccc2)c1	94*	-36	1.4	0.1	15	4
CCCOC(=S)Nc1ccccc1	62*	20	0.8	0.4	-7	-7
COC(=O)CCN(C(C)=O)c1ccc(N)cc1	-3	-7	1.1	1	-7	40*
COc1ccccc1NC(=O)N1c2ccc(F)cc2CCC1C (stereo not given)	4	1	1	1	-1	18
COc1ccc(OC)c(S(=O)(=O)NCC2CCCO2)c1 (stereo not given)	20	2	1	0.8	-2	1
CCC(=O)N1CCc2cc(S(=O)(=O)CCC(=O)NCCC3=CCCCC3)ccc21	13	53*	0.5	0.9	-6	-6
COC(=O)CSc1nc2c(c(-c3ccc(C)o3)c1C#N)CCCC2	35	-66	1.7	0.6	18	10
CCOc1ccc2nc(SCC(=O)N3CCCCCC3)c(C#N)cc2c1	18	69*	0.3	0.8	-1	19
O=C(Nc1nc(-c2nc3ccccc3s2)cs1)C1CC1	51*	19	0.8	0.5	4	18
c1cc(-c2noc(CCC3CCCC3)n2)ccn1	99*	96*	0	0	-8	8
O=C(CSCc1ccc(Cl)cc1)N/N=C/c1ccccc1	86*	60*	0.4	0.1	2	14
CCCC(=O)Nc1nc2c(OC)ccc(OC)c2s1	30	61*	0.4	0.7	-2	10
COC(=O)C(Cc1cnc(Cl)s1)(C(=O)OC)c1ccccc1[N+](=O)[O-]	94*	65*	0.3	0.1	-3	3
CCNc1nc(CN2CCOCC2)nc2sc3c(c12)CCC3	30	1	1	0.7	-4	-1
O=C(COc1cccc2cccnc12)N/N=C1\SCC(=O)N1Cc1ccccc1	14	7	0.9	0.9	-8	8
CCOC(=O)/C(=N\Nc1ccc(Cl)cc1)c1csc(Nc2ccccc2)n1	12	87*	0.1	0.9	4	-2
COc1cc(C2c3c(-c4ccccc4)n[nH]c3C(=O)N2c2ccc(C(=O)O)cc2)ccc1O (stereo not given)	-8	-9	1.1	1.1	-3	11
CC(C)Cn1c(CN2C(=O)c3ccccc3C2=O)nc2ccccc2c1=O	6	29	0.7	0.9	-5	1
COc1ccc(-c2cc(C(F)(F)F)nc(N3CCOCC3)n2)cc1	-9	-4	1	1.1	-3	19
C=CCNC(=O)COc1ccc(S(=O)(=O)NC2CCCCC2)cc1	29	48	0.5	0.7	-6	11
SMILES	CYP2C19 inhib	CYP2C9 inh	CYP2C9 act	CYP2C19 activ	PostGolgi yeast	PostGolgi ctrl
O=C(Nc1nccs1)c1ccc(NC(=O)c2ccco2)cc1	20	51*	0.5	0.8	-7	-1
COC(=O)c1ccc2ccn(CC(=O)NC(C)C)c2c1	44	27	0.7	0.6	7	14
CCn1c(=O)c2cc(S(=O)(=O)NCc3ccccc3)ccc2n(CC)c1=O	16	13	0.9	0.8	3	-1
CCOc1ccccc1-n1c(SCC(=O)Nc2nccs2)nnc1-c1ccoc1C	76*	79*	0.2	0.2	-6	19
COCCOC(=O)C1=C(C)NC(=O)NC1C1CC=CCC1 (stereo not given)	96*	30	0.7	0	-1	20
Cc1cc(C)c(C)c(S(=O)(=O)NCc2cccnc2)c1C	23	20	0.8	0.8	3	3
Cc1cccc(-n2ncc3c(NCCN4CCOCC4)ncnc32)c1	nt	nt	nt	nt	-5	4
CC(C)Cc1nc(N2CCOCC2)c(C#N)c2c1COC(C)(C)C2	85*	68*	0.3	0.1	-1	19
COc1ccc(S(=O)(=O)N2CCCCC2)cc1C(C)C	31	22	0.8	0.7	-5	6
CCOC(=O)C1C(=O)OC2(CCOC(C)(C)C2)C1C(=O)OCC (stereo not given)	18	-17	1.2	0.8	1	-13
CCN1C2=NCCCN2c2cc(C)c(C)cc21	-14	-10	1.1	1.1	0	-11
c1cncc(-c2nnc(C3CCCCC3)o2)c1	13	8	0.9	0.9	13	18
CCCn1c2ccccc2c2nnc(SC(CC)C(=O)Nc3sc4c(c3C#N)CCCC4)nc21 (stereo not given)	70*	89*	0.1	0.3	-2	2
COc1ccccc1N(CC(=O)Nc1cc(C)on1)S(=O)(=O)c1ccc(Cl)cc1	91*	98*	0	0.1	-3	22
CCc1nnc(NS(=O)(=O)c2ccc(NC(=S)NC(=O)/C=C/c3ccc(C(C)C)cc3)cc2)s1	22	77*	0.2	0.8	5	12
O=C(Nc1ccc2c(c1)CCC2)c1cc2ccccc2o1	16	-28	1.3	0.8	-1	3
c1ccc(OCCSc2nnc3sc4ccccc4n23)cc1	30	-9	1.1	0.7	2	18
COc1ccc(CCNS(=O)(=O)c2ccc3c(c2)OCCO3)cc1OC	84*	46	0.5	0.2	-2	-6
Cc1ccc(Cl)c(OCC(=O)NCc2ccco2)c1	32	-38	1.4	0.7	-21	14
CCOc1ccc(OCC)c(NC(=O)C2CCCN(S(=O)(=O)c3cccs3)C2)c1 (stereo not given)	18	16	0.8	0.8	7	3
Cc1cc(Cl)ccc1OCc1n[nH]c(=S)n1C1CCCCC1	81*	96*	0	0.2	99*	96*
CSCC[C@H](NC(=O)c1ccc(Cl)c(S(=O)(=O)N2CCCC2)c1)c1nc2ccccc2[nH]1	59*	68*	0.3	0.4	-3	-1
O=C(NCCO)c1cccc(Nc2nc(-c3ccccc3)c3cc(Cl)ccc3n2)c1	16	-4	1	0.8	5	49*
CCN(CC)S(=O)(=O)c1ccc(NC(=O)CSc2nnc(-c3cccc(OC)c3)n2C)cc1	23	52*	0.5	0.8	2	22
Cc1sc2ncnc(SCC(=O)NNC(=O)COc3cccc4ccccc34)c2c1C	-9	-38	1.4	1.1	-10	11
COc1ccccc1CN(C)C(=O)C1COc2ccccc2O1 (stereo not given)	98*	47	0.5	0	2	-3
COc1cccc(N=Cc2c(O)n(-c3cccc(C)n3)c(=O)c3ccccc23)c1	66*	53*	0.5	0.3	1	17
